Source: PubChem BioAssay
Calls of active or inactive are those of the source.

What was measured:
[1] = binders of probe aFSTL3 on microarray, primary screen, stem cell growth factor project, biochemical, small-molecule microarray, fluorescence 635/667 (AID 1064); details: higher = more signal;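 also: measures binding of the biotinylated anti-FSTL3 antibody to printed compounds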
[2] = binders from COS7 lysate, DM2A8 probe, primary screen, torsin A project, cell lysate, small-molecule microarray, fluorescence 635/667 (AID 1065); details: higher = more signal, COS7 lysate expressing mutant human TOR1A
[3] = binders of probe aFGF2 on microarray, primary screen, stem cell growth factor project, biochemical, small-molecule microarray, fluorescence 635/667 (AID 1067); details: higher = more signal;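 also: measures binding of biotinylated aFGF2 protein to printed compounds on slides; z-score merges feature fluorescence and signal-to-noise across triplicate slides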
[4] = binders of probe aFGF10 on microarray, primary screen, stem cell growth factor project, biochemical, small-molecule microarray, fluorescence 635/667 (AID 1071); details: higher = more signal;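 also: score merges 667 nm spot intensity and signal to noise from triplicate slides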
[5] = biological target: Neurogenic locus notch homolog protein 2 (Homo sapiens) (UniProt Q04721); assay: Notch2 binders on small-molecule microarrays, primary screen, biochemical, small-molecule microarray, 635 nm fluorescence, stem cell growth factors (AID 1073); details: Notch2 binding, higher = more signal
Chain of Neurogenic locus notch homolog protein 2 (Homo sapiens) (Q04721 whole entry, looked up, canonical isoform): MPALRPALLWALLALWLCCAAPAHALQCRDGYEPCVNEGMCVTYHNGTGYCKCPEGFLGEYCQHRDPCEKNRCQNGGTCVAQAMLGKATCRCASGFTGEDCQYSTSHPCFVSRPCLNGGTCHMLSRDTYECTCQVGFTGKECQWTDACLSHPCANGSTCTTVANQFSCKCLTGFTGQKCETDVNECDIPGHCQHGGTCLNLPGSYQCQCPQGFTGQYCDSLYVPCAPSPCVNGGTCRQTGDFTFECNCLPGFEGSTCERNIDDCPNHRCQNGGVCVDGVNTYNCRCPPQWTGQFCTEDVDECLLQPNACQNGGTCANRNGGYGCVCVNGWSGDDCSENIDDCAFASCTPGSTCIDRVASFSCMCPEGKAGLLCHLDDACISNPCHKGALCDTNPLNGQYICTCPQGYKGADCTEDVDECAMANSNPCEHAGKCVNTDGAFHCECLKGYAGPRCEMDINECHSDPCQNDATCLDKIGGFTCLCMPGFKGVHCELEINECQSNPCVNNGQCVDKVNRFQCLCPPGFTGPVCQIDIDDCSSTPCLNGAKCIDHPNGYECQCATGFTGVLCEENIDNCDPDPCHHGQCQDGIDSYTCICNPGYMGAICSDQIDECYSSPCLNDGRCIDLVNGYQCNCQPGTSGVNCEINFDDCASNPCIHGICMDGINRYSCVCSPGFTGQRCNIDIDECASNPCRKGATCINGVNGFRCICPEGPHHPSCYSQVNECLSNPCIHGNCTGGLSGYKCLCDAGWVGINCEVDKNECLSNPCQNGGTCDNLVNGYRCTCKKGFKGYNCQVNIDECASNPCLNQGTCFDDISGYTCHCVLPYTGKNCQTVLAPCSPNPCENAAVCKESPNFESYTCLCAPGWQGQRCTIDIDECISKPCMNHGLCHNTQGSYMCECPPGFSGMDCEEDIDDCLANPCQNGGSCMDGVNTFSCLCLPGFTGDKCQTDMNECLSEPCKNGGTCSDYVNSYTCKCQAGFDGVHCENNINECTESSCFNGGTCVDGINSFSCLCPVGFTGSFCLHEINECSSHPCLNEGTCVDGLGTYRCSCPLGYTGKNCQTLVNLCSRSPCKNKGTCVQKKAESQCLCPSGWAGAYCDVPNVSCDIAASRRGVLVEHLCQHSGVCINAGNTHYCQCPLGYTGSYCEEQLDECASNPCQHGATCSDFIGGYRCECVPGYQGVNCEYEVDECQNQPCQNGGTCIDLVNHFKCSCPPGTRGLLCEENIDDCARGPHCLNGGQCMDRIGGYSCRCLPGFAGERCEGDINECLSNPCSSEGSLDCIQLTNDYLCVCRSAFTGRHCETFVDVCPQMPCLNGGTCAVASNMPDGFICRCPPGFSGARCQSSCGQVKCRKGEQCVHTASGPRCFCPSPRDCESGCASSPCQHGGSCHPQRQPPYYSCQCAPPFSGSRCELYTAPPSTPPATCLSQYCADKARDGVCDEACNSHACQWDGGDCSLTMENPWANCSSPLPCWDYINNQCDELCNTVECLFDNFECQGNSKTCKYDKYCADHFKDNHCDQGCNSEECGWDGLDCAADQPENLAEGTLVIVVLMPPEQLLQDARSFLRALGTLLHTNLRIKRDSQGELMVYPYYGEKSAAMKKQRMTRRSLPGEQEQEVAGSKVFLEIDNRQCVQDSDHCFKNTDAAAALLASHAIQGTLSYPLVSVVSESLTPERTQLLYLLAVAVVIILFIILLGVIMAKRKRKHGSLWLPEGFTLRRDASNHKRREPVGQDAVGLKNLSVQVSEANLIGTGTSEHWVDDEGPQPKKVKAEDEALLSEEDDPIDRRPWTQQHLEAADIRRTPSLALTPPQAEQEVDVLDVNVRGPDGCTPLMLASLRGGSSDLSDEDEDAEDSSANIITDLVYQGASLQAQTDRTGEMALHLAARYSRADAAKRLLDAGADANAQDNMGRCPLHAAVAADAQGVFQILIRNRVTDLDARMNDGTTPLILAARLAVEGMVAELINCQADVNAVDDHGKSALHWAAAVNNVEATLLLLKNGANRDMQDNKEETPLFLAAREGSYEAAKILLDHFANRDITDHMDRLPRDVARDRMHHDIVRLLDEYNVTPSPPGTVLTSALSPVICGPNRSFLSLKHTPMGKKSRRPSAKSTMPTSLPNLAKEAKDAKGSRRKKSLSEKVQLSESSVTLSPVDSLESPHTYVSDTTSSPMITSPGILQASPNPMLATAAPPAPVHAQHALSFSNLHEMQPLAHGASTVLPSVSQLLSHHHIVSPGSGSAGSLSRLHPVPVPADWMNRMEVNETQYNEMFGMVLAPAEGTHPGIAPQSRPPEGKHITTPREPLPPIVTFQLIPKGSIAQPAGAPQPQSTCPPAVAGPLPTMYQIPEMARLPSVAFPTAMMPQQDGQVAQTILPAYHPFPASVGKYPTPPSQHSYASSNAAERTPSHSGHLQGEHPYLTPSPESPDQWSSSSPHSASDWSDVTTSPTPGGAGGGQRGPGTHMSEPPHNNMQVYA

[6] = biological target: Pro-neuregulin-1, membrane-bound isoform (Homo sapiens) (UniProt Q02297); assay: NRG1 binders on small-molecule microarrays, primary screen, psychiatric disease protein project, biochemical, small-molecule microarray, fluorescence 635/667 (AID 1075); details: NRG1 binding, 635 nm fluorescence, higher = more signal;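 also: score combines 667 nm spot fluorescence with signal to noise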
Chain of Pro-neuregulin-1, membrane-bound isoform (Homo sapiens) (Q02297 whole entry, looked up, the tested form may be a part, canonical isoform): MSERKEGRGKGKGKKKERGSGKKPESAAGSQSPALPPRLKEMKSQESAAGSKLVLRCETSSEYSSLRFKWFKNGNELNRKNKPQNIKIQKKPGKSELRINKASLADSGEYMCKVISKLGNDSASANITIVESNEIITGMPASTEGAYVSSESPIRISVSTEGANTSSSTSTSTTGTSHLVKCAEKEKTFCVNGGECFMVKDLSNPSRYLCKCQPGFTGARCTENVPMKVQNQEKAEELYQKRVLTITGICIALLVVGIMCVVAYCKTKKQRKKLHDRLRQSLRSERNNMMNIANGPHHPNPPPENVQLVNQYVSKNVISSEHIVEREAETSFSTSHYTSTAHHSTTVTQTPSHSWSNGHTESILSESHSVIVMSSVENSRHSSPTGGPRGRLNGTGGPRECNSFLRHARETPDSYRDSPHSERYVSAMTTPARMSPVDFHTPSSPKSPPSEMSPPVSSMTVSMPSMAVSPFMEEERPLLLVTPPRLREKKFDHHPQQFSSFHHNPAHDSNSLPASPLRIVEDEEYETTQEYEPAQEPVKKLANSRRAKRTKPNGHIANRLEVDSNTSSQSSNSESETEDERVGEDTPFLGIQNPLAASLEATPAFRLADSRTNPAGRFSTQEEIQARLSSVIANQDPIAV

[7] = system: Neuregulin-1 EGF-like domain; assay: binders of neuregulin-1 EGF-like domain, primary screen, biochemical, small-molecule microarray, 635 nm fluorescence (AID 1081); details: small-molecule microarray binding, higher = more signal;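 also: binding of the protein to compounds printed on small-molecule microarray slides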
[8] = FRG1 promoter luciferase signal modulators, primary screen, FRG1 inhibition for FSHD, cell-based, C2C12 myotubes, firefly/Renilla luciferase, luminescence (AID 1084); details: higher = more signal, called active from +8 up or from −8 down
[9] = binders of probe aFST on microarray, primary screen, stem cell growth factor project, biochemical, small-molecule microarray, fluorescence 635/667 (AID 1086); details: higher = more signal;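 also: score merges 667 nm fluorescence with signal-to-noise of each printed compound spot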
[10] = binders of probe aHhip on microarray, primary screen, stem cell growth factor project, biochemical, small-molecule microarray, fluorescence 635/667 (AID 1087); details: higher = more signal;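 also: score merges spot fluorescence at 667nm with spot signal to noise ratio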
[11] = system: PRMT1 (protein arginine N-methyltransferase 1); assay: PRMT1 binders on small-molecule microarrays, primary screen, biochemical, small-molecule microarray, 635 nm fluorescence (AID 1088); details: small-molecule microarray binding, higher = more signal;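 also: binding of Prmt1 protein to compounds spotted on small-molecule microarray slides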
[12] = yeast growth modulation, basal conditions, primary screen, YJM789 clinical isolate, OD600, 24 h (AID 1089);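 also: growth of clinical yeast isolate S. cerevisiae YJM 789 seeded 1000 cells per well; test concentration not given here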; details: S. cerevisiae YJM789 growth, higher = more signal, called active from +8 up or from −8 down
[13] = fission yeast growth modulation, primary screen, strain 972, OD600, 24 h, no modulator (AID 1090);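 also: basal condition with compound alone and no growth modifier present; test concentration not given here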; details: S. pombe 972 growth, higher = more signal, called active from +8 up or from −8 down
[14] = S. cerevisiae growth modulation with rapamycin, primary screen, strain BY4716, OD600, 96 h (AID 1091); details: higher = more signal, called active from +8 up or from −8 down; also: test concentration not given here
[15] = biological target: Torsin-1A-interacting protein 2 (Homo sapiens) (UniProt Q8NFQ8); assay: LULL1 binders on small-molecule microarray, primary screen, cell lysate, human LULL1 lysate, 635/667 nm fluorescence (AID 1092); details: hLULL1 lysate binding, 635 nm fluorescence, higher = more signal;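 also: probe is lysate of COS7 cells overexpressing human LULL1; score merges per-feature 667 nm fluorescence with signal-to-noise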
Chain of Torsin-1A-interacting protein 2 (Homo sapiens) (Q8NFQ8 whole entry, looked up): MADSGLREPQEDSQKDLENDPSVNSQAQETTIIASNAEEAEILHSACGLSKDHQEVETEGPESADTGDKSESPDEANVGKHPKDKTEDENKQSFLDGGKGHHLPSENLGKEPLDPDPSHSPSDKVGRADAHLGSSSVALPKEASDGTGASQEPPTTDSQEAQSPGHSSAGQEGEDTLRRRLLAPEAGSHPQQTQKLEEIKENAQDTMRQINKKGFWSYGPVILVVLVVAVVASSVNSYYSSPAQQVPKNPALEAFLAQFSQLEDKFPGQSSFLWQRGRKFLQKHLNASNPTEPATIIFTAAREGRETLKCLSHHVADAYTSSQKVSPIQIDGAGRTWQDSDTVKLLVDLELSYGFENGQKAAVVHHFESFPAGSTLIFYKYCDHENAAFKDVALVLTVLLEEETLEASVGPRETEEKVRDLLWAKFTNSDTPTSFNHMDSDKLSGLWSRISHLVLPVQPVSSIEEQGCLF

[16] = E. coli growth modulation, two-sided OD650, primary screen, E. coli filamentation project, strain DRC41, 24 h (AID 1093); details: OD650, 24 h, higher = more signal, called active from +8 up or from −8 down;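 also: MC1000 strain lacking acrAB efflux and sulA so SOS filamentation is blocked; test concentration not given here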
[17] = small-molecule microarray binders of probe aLefty2, primary screen, biochemical, biotinylated probe, 635/667 nm fluorescence (AID 1094); details: higher = more signal;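 also: score merges spot fluorescence near 667 nm with spot signal-to-noise ratio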
[18] = system: Noggin (protein binding on small-molecule microarray); assay: Noggin binders on small-molecule microarray, primary screen, biochemical, 635/667 nm fluorescence (AID 1095); details: 635 nm fluorescence, higher = more signal;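 also: score merges 667 nm feature fluorescence with signal to noise over triplicate slides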
[19] = biological target: Neurogenic locus notch homolog protein 3 (Homo sapiens) (UniProt Q9UM47); assay: NOTCH3 binders on small-molecule microarray, primary screen, biochemical, 635/667 nm fluorescence (AID 1096); details: NOTCH3 binding, 635 nm fluorescence, higher = more signal
[20] = small-molecule microarray binders of probe aEGFR, primary screen, biochemical, biotinylated probe, 635/667 nm fluorescence (AID 1097); details: higher = more signal;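 also: probe is a biotinylated anti-EGFR antibody binding compounds printed on slides; score combines fluorescence near 667 nm and signal to noise of each spot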

Structure (SMILES)	composite z-score [1]	composite z-score [2]	composite z-score [3]	composite z-score [4]	composite z-score [5]	composite z-score [6]	composite z-score [7]	z-score [8]	composite z-score [9]	composite z-score [10]	composite z-score [11]	z-score [12]	z-score [13]	z-score [14]	composite z-score [15]	z-score [16]	composite z-score [17]	composite z-score [18]	composite z-score [19]	composite z-score [20]
CCOC(=O)C[C@H]1[C@H](OC(=O)c2ccc(-c3ccccc3)cc2)[C@@H](NC(=O)Cc2ccc(OC)cc2)c2cc(OCCCO)ccc2N1C(=O)c1ccccc1	-0.0117	-0.354	-0.0316	0.23	0.255	0.176	0.3	-0.831 (inactive)	0.376	-0.0391	-0.15	0.359 (inactive)	0.822 (inactive)	0.72 (inactive)	0.905	-0.69 (inactive)	0.044	0.763	0.238	-0.122
COC(=O)[C@@]1(Cc2ccc(OC)cc2)[C@H]2c3cc(C(=O)N4CCCC4)n(Cc4ccc(C)c(F)c4F)c3C[C@H]2CN1C(=O)c1ccccc1	0.77	-0.5	0.176	0.78	1.77	1.65	1.31	0.352 (inactive)	1.78	2.12	0.998	0.57 (inactive)	1.48 (inactive)	1.57 (inactive)	3.52	0.107 (inactive)	0.505	0.214	1.04	0.178
C=CCOC(=O)[C@H]1[C@@H]2C(=O)O[C@@H](c3ccccc3)[C@@H](c3ccccc3)N2[C@@H](c2ccc(OCCOC(=O)[C@@H]3C[C@@H]4C(=O)N[C@@H](CC(C)C)C(=O)N4[C@@H]3c3ccc(O)cc3)cc2)[C@]12C(=O)Nc1ccccc12	-0.254	0.479	0.0056	0.649	0.85	1.02	1.2	0.631 (inactive)	0.0922	0.0201	1.53	0.963 (inactive)	1.32 (inactive)	4.11 (inactive)	3.2	0.703 (inactive)	0.115	1.49	1.1	0.0195
C[N+](C)(C)CCCCCCNC(=O)[C@@H]1C[C@@H]2C(=O)N[C@@H](Cc3ccccc3)C(=O)N2[C@@H]1c1cccc(OCCO)c1	-0.0274	0.673	-0.0969	0.44	-0.165	1.2	1.34	1.5 (inactive)	0.143	0.236	1.57	-0.165 (inactive)	0.297 (inactive)	-0.214 (inactive)	2.87	1.02 (inactive)	0.0235	1.82	1.09	-0.0688
CC(C)C[C@@H]1NC(=O)[C@@H]2C[C@H](C(=O)O)[C@H](c3cccc(OCCO)c3)N2C1=O	0.73	0.363	-0.0403	-0.276	-0.475	0.402	0.643	1.29 (inactive)	-0.235	-0.264	0.64	-0.19 (inactive)	-0.734 (inactive)	-0.56 (inactive)	1.89	1.06 (inactive)	-0.173	-0.0135	-0.155	-0.229
COc1cc(NN2C(C(O)c3ccco3)C=CC3C(=O)N(c4ccccc4)C(=O)C32)cc(OC)c1OC (stereo not given)	-0.178	-0.218	-0.116	0.127	0.723	1.18	1.21	0.889 (inactive)	0.162	-0.0215	0.216	0.602 (inactive)	0.0991 (inactive)	-0.234 (inactive)	2.41	-1.18 (inactive)	-0.2	0.0945	0.703	-0.0688
CCCCCN1CC=CC23O[C@@H]4C=CCCOC(=O)C4[C@H]2C(=O)N(CCCCCO)[C@@H]3C1=O (stereo not given in full)	0.262	1.2	-0.195	-0.168	-0.814	0.927	1.55	-0.666 (inactive)	-0.432	-0.45	-0.192	-0.286 (inactive)	-0.772 (inactive)	-0.255 (inactive)	2.3	0.764 (inactive)	-0.0288	-0.589	-0.147	-0.203
COc1cc2c(cc1O)C(c1cccs1)N(C)CC2 (stereo not given)	-0.101	-0.493	-0.201	-0.143	-0.521	-0.714	-0.31	0.52 (inactive)	-0.166	-0.0994	-0.414	0.213 (inactive)	1.07 (inactive)	-2.13 (inactive)	-0.849	0.841 (inactive)	-0.0943	-0.428	-0.0102	-0.151
C=CCN1C(=O)[C@]2(O[C@H](CCn3cc([C@H](O)c4ccccc4)nn3)[C@@H]([Si](C)(C)c3ccc(OC)cc3)[C@@H]2C)c2cc(N3CCC3=O)ccc21	-0.0453	0.334	0.0087	0.679	-0.255	1.9	1.14	-1.43 (inactive)	-0.282	0.0505	0.942	0.487 (inactive)	0.406 (inactive)	2.47 (inactive)	1.56	1.28 (inactive)	-0.0397	1.82	0.803	-0.154
